Source: PubChem BioAssay
Rows were chosen to be rich in hits. Some 2.2% of all compounds tested hit in one or more screens of this group.
aSyn 5UTR inh: MLPCN primary screen, SNCA 5' untranslated region; alpha-synuclein 5'UTR reporter, inhibitor activity; inhibition, % (tested at 7.5 µM); actives 0.82% (n = 300,000); in the data active = inhibition above about 60%;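 also: H4 neuroglioblastoma cells stably carrying SNCA 5'UTR luciferase fusion; 0% = DMSO wells and 100% = positive control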
Ba/F3 V617F tox: reduced viability of JAK2V617F-dependent Ba/F3 cells, primary screen, JAK2V617F inhibitor project, cell-based, Ba/F3 EpoR-JAK2V617F, luminescence; actives 1.1% (n = 220,000); ATP luminescence; AID 1446, 2008; inhibition, % at 5.6 µM;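 active = inhibition above the campaign mean plus 3 SD over all tested compounds, cut at about 24% in these data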;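 also: cytokine-independent growth of Ba/F3 cells driven by EpoR plus mutant JAK2; 0% = DMSO-treated cells and 100% = JAK inhibitor I control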
IEC-6 cytotox: cytotoxicity in IEC-6 intestinal epithelial cells, primary screen, cytotoxicity control for KLF5 inhibitor project, cell-based, luminescence; IEC-6 cytotoxicity, luminescence viability; inhibition, % at 5 µM; actives 0.78% (n = 290,000);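 also: 0% = plate median of test compound wells and 100% = cytotoxic reference compound wells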
APP 5UTR inh: inhibitors of APP translation via 5'UTR reporter, primary screen, APP 5'UTR luciferase, SH-SY5Y cells. SH-SY5Y APP 5'UTR-luciferase reporter, luminescence. inhibition, % at 2 µM. actives 0.82% (n = 190,000);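 active = inhibition above a set limit, derived from the sample mean plus 3 SD, cut at about 45% in these data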
KLF5 inhibitor: KLF5 expression inhibitors, primary screen, DLD-1 cells, luminescence. DLD-1 KLF5 promoter-luciferase reporter. inhibition, % at 5 µM. actives 0.23% (n = 290,000);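 active = inhibition above a per-plate limit of that plate's mean compound inhibition plus 3 SD, cut at about 60% in these data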;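 also: 0% = DMSO wells and 100% = LY294002 at 200 µM; higher means less KLF5 promoter-driven luciferase light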
BaF3 parental: parental Ba/F3 cell viability inhibition, counter-screen for JAK2V617F inhibitor project, murine pro-B, CellTiter-Glo luminescence; CellTiter-Glo ATP luminescence; actives 1.1% (n = 220,000); inhibition, % at 5.6 µM;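 active = inhibition above a per-campaign cutoff, the mean inhibition of all tested compounds plus 3 SD, cut at about 27% in these data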;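 also: 0% = DMSO wells and 100% = JAK Inhibitor I control wells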
IEC-6 tox confirm: cytotoxic compounds in IEC-6 epithelial cells, confirmation, cytotoxicity control, cell-based, luminescence; shares compounds with IEC-6 cytotox; IEC-6 rat intestinal epithelial viability; inhibition, % at 5 µM; actives 63% (n = 1,900); AID 1907, 2009;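 also: 0% = vehicle and 100% = reference cytotoxic drug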
* = called active by the depositor; x = no result shown. Rule as the data show it, unless noted: active = inhibition above about 22%; inactive = the rest.

SMILES | aSyn 5UTR inh | Ba/F3 V617F tox | IEC-6 cytotox | APP 5UTR inh | KLF5 inhibitor | BaF3 parental | IEC-6 tox confirm
CN1/C(=C\C(=O)C[n+]2ccc(C(=O)c3ccccc3)cc2)C(C)(C)c2ccccc21 | 13.6 | -2.3 | 1.1 | -11.0 | -27.5 | -1.1 | x
CN(c1ccccc1)S(=O)(=O)c1ccc(NC(=O)c2nc(S(C)(=O)=O)ncc2Cl)cc1 | 16.3 | x | 94.7* | x | 23.1 | x | 3.4
CCOc1cc(/C=C(/NC(C)=O)C(=O)O)cc(Cl)c1OCc1ccc(Br)cc1 | -0.4 | 4.2 | 26.2* | x | -20.4 | -1.9 | 2.0
CCc1cccc(OCC(O)Cn2c(N3CCCCC3)nc3c2c(=O)[nH]c(=O)n3C)c1 (centres undefined) | 22.8 | x | -3.7 | x | -2.5 | x | x
COc1cc(C(=O)NCCOc2cc(C)cc(C)c2)cc(OC)c1OC | -16.6 | x | 61.8* | x | 46.6 | x | 42.1*
Cc1ccc(N=Cc2c(C)[nH]n(-c3nc4ccccc4[nH]3)c2=O)cc1 | 22.9 | 26.4* | 34.7* | -22.5 | -9.4 | 38.6* | 52.9*
O=C(COc1cccnc1[N+](=O)[O-])NCCc1ccccc1 | -11.1 | 2.2 | 0.5 | -9.5 | -20.6 | 10.8 | x
O=C(c1ccc([N+](=O)[O-])o1)N1CCc2ccccc21 | -190.3 | x | 29.7* | x | -60.9 | x | 5.1
O=C1C=C(NCCN2CCOCC2)C(=O)c2cnccc21 | 131.5* | 7.7 | 99.3* | 12.7 | 29.7 | 10.5 | 100.4*
COc1ccc(C2CC(=O)C=C(NCc3ccc4c(c3)OCO4)C2)cc1 (centres undefined) | 16.4 | -1.7 | 2.4 | x | -12.8 | 2.5 | x
COc1cccc(NC(=S)Nc2cccc3ccccc23)c1 | -69.6 | x | 35.9* | x | -109.4 | x | 7.3
N#CC1=C(N)Oc2cc(O)ccc2C1c1cccs1 (centres undefined) | 16.7 | -3.4 | -5.3 | -9.3 | -11.3 | 5.1 | x
Nc1ccn(Cc2cccc(F)c2)n1 | 6.5 | -0.4 | 2.6 | -0.3 | -27.7 | 1.0 | x
COc1nc(N(C)C)nc(N(C#N)S(=O)(=O)c2ccc(C)cc2)n1 | 18.8 | x | 5.7 | x | -22.9 | x | x
CCO[C@@H]1OC(C(=O)NCc2nc3ccccc3[nH]2)=C[C@H](C2CC2)[C@H]1CCCO | -119.3 | 2.0 | 42.2* | 2.4 | 38.1 | 34.5* | 6.0
C=CCNC(=O)CN1CCC(NC(=O)c2ccco2)CC1 | -13.8 | -1.4 | -0.9 | 16.6 | -6.9 | 1.4 | x
NCCc1nc(-c2ccccc2)cs1 | -18.6 | 2.4 | 0.6 | -0.6 | -24.2 | 1.0 | x
CCN(CC(=O)NCc1ccc(F)cc1)C(=O)c1oc2ccccc2c1C | 19.8 | x | 3.1 | x | -19.2 | x | x
CCCCN1/C(=C/c2ccc3ccccc3[n+]2CC)Sc2ccccc21 | 80.2* | 101.0* | 41.6* | -7.7 | 6.8 | 80.4* | 14.1
O=C(Nc1nc2c(F)cccc2s1)c1ccc([N+](=O)[O-])o1 | -95.4 | x | 40.3* | x | -47.2 | x | 15.2
O=C(CC(C(=O)O)c1ccc(Cl)cc1)c1ccc(Br)cc1 (centres undefined) | -2.1 | x | 3.2 | x | -3.0 | x | x
CC(=O)NC1=NN(C(C)=O)C(C)(c2cccs2)S1 (centres undefined) | 39.2 | 62.1* | 56.5* | 5.4 | 8.2 | 61.6* | 38.0*
Cc1ccc(NC(=S)NCC2CCN(C(C)c3ccccc3)C2)cc1C (centres undefined) | 3.0 | -1.6 | -3.4 | -21.3 | -4.8 | -1.5 | x
O=C(Nc1ccc(S(=O)(=O)N2CCOCC2)cc1)c1cc(-c2cc(Cl)ccc2O)n[nH]1 | 33.8 | 76.6* | 36.0* | x | 42.4 | 59.5* | 4.8
COc1ccc(N2CCN(CCCn3c(=S)[nH]c4ccccc4c3=O)CC2)cc1 | -6.2 | x | 43.0* | x | 3.7 | x | 13.4
SMILES | aSyn 5UTR inh | Ba/F3 V617F tox | IEC-6 cytotox | APP 5UTR inh | KLF5 inhibitor | BaF3 parental | IEC-6 tox confirm
CC(=O)NC1=NN(C(C)=O)C(C)(c2ccccc2)S1 (centres undefined) | 4.9 | 67.0* | 64.0* | 49.3* | 43.8 | 61.1* | 45.0*
CC(C)CCN1CCN=C1Nc1ccccc1 | -14.2 | x | 5.5 | x | -9.6 | x | x
CC(C)c1nnc(NC(=O)c2nc(S(=O)(=O)Cc3ccccc3)ncc2Cl)s1 | -81.3 | x | 41.5* | x | 18.2 | x | -1.1
CC(=O)/C(C#N)=C1\NC(=O)C(Cc2ccccc2Cl)S1 (centres undefined) | -48.0 | 4.3 | 77.5* | 3.7 | 20.6 | 5.0 | 59.7*
C/C(=N\NC(=O)CN1CCCCC1)c1ccccc1O | 46.3 | x | 41.8* | x | -9.5 | x | 18.8
C=CCN1C(=O)C(O)(CC(=O)c2ccco2)c2cc(Br)ccc21 (centres undefined) | -15.1 | -0.4 | 87.1* | -10.3 | -3.1 | -0.6 | 23.0*
C/C(=N\NC(=O)c1ccc(Cl)c(Cl)c1)c1ccccn1 | 28.0 | x | 41.5* | x | 49.6 | x | 96.6*
COc1ccc(-c2nnc3n2-c2ccccc2SC3)cc1OC | 10.9 | 1.6 | -2.4 | -3.8 | -6.0 | 4.1 | x
CCOC(=O)N/N=C(/c1ccccc1)C1CCCCC1 | 22.2 | -2.1 | -7.4 | -12.3 | -7.2 | 0.3 | x
O=C(Nc1ccc(-c2nc3ncccc3o2)cc1)c1ccc([N+](=O)[O-])o1 | 100.3* | x | 80.0* | x | 13.8 | x | 8.3
Cc1c(CN(C)C)c2c(n1C)C(=O)c1ccc(Br)cc1-2 | -9.5 | 8.3 | 9.4 | -14.6 | -6.7 | 10.5 | x
COc1ccc(C2=Nn3c([n+](C)c4ccccc43)SC2)cc1 | 1.8 | 100.2* | 29.7* | 13.4 | 14.7 | 77.1* | 23.5*
N=c1sc2ccccc2n1-c1ccccc1 | 27.1 | 3.0 | 1.1 | 0.3 | -15.2 | 9.5 | x
NN=C(c1cccc([N+](=O)[O-])c1)c1cccc([N+](=O)[O-])c1 | 9.5 | x | x | x | x | x | x
Cc1ccc(Nc2nc(N)nc(-c3oc4ccccc4c3C)n2)cc1 | 91.1* | 75.7* | 83.1* | 92.0* | 58.1 | 75.9* | 79.4*
CSc1ccccc1NC(=O)CSCc1ccc(C)cc1 | -112.8 | -0.4 | 0.3 | 9.8 | -15.6 | 2.0 | x
COc1cc(C(=O)NCCOc2ccccc2)cc(OC)c1OC | -11.7 | x | -1.6 | x | -16.1 | x | x
C/C(=N\Nc1ccc(S(N)(=O)=O)cc1[N+](=O)[O-])c1cccnc1 | 8.5 | x | 2.7 | x | -0.6 | x | x
CSCCC(NC(=O)/C(=C/c1ccc(F)cc1)NC(C)=O)C(=O)O (centres undefined) | -5.7 | -1.3 | -2.2 | -7.8 | -2.0 | 5.1 | x
COc1ccc2cc1Oc1ccc(cc1)CC1c3c(cc(OC)c4c3Oc3cc5c(cc3O4)CCNC5C2)CCN1C (centres undefined) | 114.2* | -0.8 | 44.8* | x | -9.7 | 0.6 | 8.5
Cn1cc([N+](=O)[O-])c(C(=O)Nc2ccc(C3CCCCC3)cc2)n1 | 45.0 | 0.2 | 25.3* | -26.6 | -149.5 | 1.9 | 30.4*
Cn1c(/C=C/c2ccccc2)nc2ccccc2c1=O | -137.5 | x | 3.3 | x | -102.5 | x | x
